The values below come from PubChem BioAssay (NCI).

This is part of a sample that, as a whole, favours compounds with a hit. Of some 79,000 tested, about 15% had one in any assay. Unmarked numbers belong to inactive results. Activity calls are given as the source filed them. No stated cut-off is given here; in the data, active means growth inhibition above about 70%; inactive means the rest.

Assay [1] in a line: NCI Yeast Anticancer Drug Screen. Data for the rad50 strain (AID 155).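 Further: 0% = growth of vehicle-only cultures of the same strain.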 The settings on record: S. cerevisiae rad50 strain growth inhibition, active compounds read high. In short, it runs like this:
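A DNA repair-deficient yeast mutant serves as the test organism; compound-induced growth inhibition is calculated against vehicle-treated cells.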

A short description of assay [2]: NCI Yeast Anticancer Drug Screen. Data for the mec2-1 strain (AID 157). The settings on record: S. cerevisiae mec2-1 strain, active compounds read high. In short, it runs like this:
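Readout is yeast growth inhibition, normalised to vehicle-treated controls, in the mec2-1 strain exposed to compound.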

A short description of assay [3]: NCI Yeast Anticancer Drug Screen. Data for the sgs1 mgt1 strain (AID 161).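 Further: 0% = growth of cultures given vehicle only.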 The settings on record: S. cerevisiae sgs1 mgt1 strain, active compounds read high. In short, it runs like this:
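Yeast cells carrying a defined DNA-repair defect were exposed to test compounds. Growth inhibition was measured relative to vehicle-treated controls.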

A short description of assay [4]: NCI Yeast Anticancer Drug Screen. Data for the cln2 rad14 strain (AID 165).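 Further: 0% = growth equal to vehicle treated cultures.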 To be noted: S. cerevisiae cln2 rad14 strain, active compounds read high. The method in brief:
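Relative to vehicle controls, growth inhibition of compound-treated cln2 rad14 yeast was recorded.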

The nature of assay [5]: NCI Yeast Anticancer Drug Screen. Data for the bub3 strain (AID 167). To be noted: S. cerevisiae bub3 mutant strain, active compounds read high. In short, it runs like this:
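Inhibition values come from growth of compound-treated mutant yeast normalised to vehicle-treated controls.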

The nature of assay [6]: NCI Yeast Anticancer Drug Screen. Data for the mlh1 rad18 strain (AID 175). To be noted: S. cerevisiae mlh1 rad18 strain growth inhibition, active compounds read high. The method in brief:
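Test agents were incubated with a yeast strain of defined genotype (DNA damage repair defect). Inhibition of growth was derived by comparison with vehicle-exposed cultures.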

The mark [7] stands for this setting: at 5.0 µM (retest, dose inferred, filed as 0.5).
The mark [8] stands for this setting: at 50.0 µM (retest, dose inferred, filed as 5.0).

As to `O=C1C=Cc2ccccc2C1=O`, the growth inhibition in assay [1] (setting [7]) was 29%; in assay [1] (setting [8]), 87% (active); in assay [1] (at 50.0 µM), 83.6% (active); in assay [2] (setting [7]) it was 32%; in assay [2] (setting [8]) it was 95% (active); in assay [2] (at 50.0 µM) it was 88.8% (active). The growth inhibition in assay [3] (setting [7]) is 30%; in assay [3] (setting [8]), 72% (active); in assay [3] (at 50.0 µM), 88.2% (active); in assay [4] (setting [7]), 18%; in assay [4] (setting [8]), 87% (active); in assay [4] (at 50.0 µM), 46.3%. Besides, the growth inhibition in assay [5] (setting [7]) was 36%; in assay [5] (setting [8]), 97% (active); in assay [5] (at 50.0 µM), 91.9% (active); in assay [6] (setting [7]) it was 31%; in assay [6] (setting [8]) it was 96% (active); in assay [6] (at 50.0 µM), 94.9% (active).
Consider `O=[As]c1ccc(O)c(O)c1` (stereo not drawn), for which the growth inhibition in assay [1] (setting [7]) was 11%; in assay [1] (setting [8]) it was 99% (active); in assay [1] (at 50.0 µM), 97% (active); in assay [2] (setting [7]) it was -4%; in assay [2] (setting [8]), 100% (active); in assay [2] (at 50.0 µM), 99.4% (active). For the same compound, the growth inhibition in assay [3] (setting [7]) is -4%; in assay [3] (setting [8]), 99% (active); in assay [3] (at 50.0 µM) it was 99.5% (active); in assay [4] (setting [7]), -9%; in assay [4] (setting [8]) it was 99% (active); in assay [4] (at 50.0 µM), 98.8% (active). Besides, the growth inhibition in assay [5] (setting [7]) was 22%; in assay [5] (setting [8]) it was 99% (active); in assay [5] (at 50.0 µM), 99.2% (active); in assay [6] (setting [7]), 6%; in assay [6] (setting [8]), 99% (active); in assay [6] (at 50.0 µM), 99.3% (active).
For `CC12CCCCC1C(=O)C2(Cl)Cl` (stereo not drawn), the growth inhibition in assay [1] (setting [7]) is -1%; in assay [1] (setting [8]), 11%; in assay [1] (at 50.0 µM), 11.8%; in assay [2] (setting [7]), 1%; in assay [2] (setting [8]), 17%; in assay [2] (at 50.0 µM), -2.45%. The growth inhibition is -1% in assay [3] (setting [7]); 48% in assay [3] (setting [8]); 43% in assay [3] (at 50.0 µM); -1% in assay [4] (setting [7]); -4% in assay [4] (setting [8]); 1.65% in assay [4] (at 50.0 µM). The growth inhibition in assay [5] (setting [7]) was 3%; in assay [5] (setting [8]) it was 13%; in assay [5] (at 50.0 µM), -3.55%; in assay [6] (setting [7]), 1%; in assay [6] (setting [8]), 37%; in assay [6] (at 50.0 µM) it was 27.4%.
For `N#C[S-].[La+3].c1cnc2c(c1)ccc1cccnc12.c1cnc2c(c1)ccc1cccnc12.c1cnc2c(c1)ccc1cccnc12`, the growth inhibition in assay [1] (setting [7]) is 97% (active); in assay [1] (setting [8]), 98% (active); in assay [1] (at 50.0 µM), 91.9% (active); in assay [2] (setting [7]), 99% (active); in assay [2] (setting [8]), 99% (active); in assay [2] (at 50.0 µM) it was 94.4% (active). Further, the growth inhibition in assay [3] (setting [7]) was 99% (active); in assay [3] (setting [8]), 99% (active); in assay [3] (at 50.0 µM) it was 93.5% (active); in assay [4] (setting [7]), 95% (active); in assay [4] (setting [8]) it was 98% (active); in assay [4] (at 50.0 µM), 92.7% (active). Moreover, the growth inhibition in assay [5] (setting [7]) was 99% (active); in assay [5] (setting [8]) it was 99% (active); in assay [5] (at 50.0 µM), 92.1% (active); in assay [6] (setting [7]) it was 98% (active); in assay [6] (setting [8]), 98% (active); in assay [6] (at 50.0 µM), 91.3% (active).
Turning to `C[CH2][Sn]([CH2]C(=O)OC)([CH2]C(=O)OC)[c]1ccccc1`, the growth inhibition in assay [1] (setting [7]) is 97% (active); in assay [1] (setting [8]), 97% (active); in assay [1] (at 50.0 µM), 83.7% (active); in assay [2] (setting [7]), 98% (active); in assay [2] (setting [8]), 98% (active); in assay [2] (at 50.0 µM), 89.2% (active). The growth inhibition was 98% (active) in assay [3] (setting [7]); 98% (active) in assay [3] (setting [8]); 87.8% (active) in assay [3] (at 50.0 µM); 86% (active) in assay [4] (setting [7]); 97% (active) in assay [4] (setting [8]); 84.7% (active) in assay [4] (at 50.0 µM). The growth inhibition in assay [5] (setting [7]) was 98% (active); in assay [5] (setting [8]) it was 98% (active); in assay [5] (at 50.0 µM), 86% (active); in assay [6] (setting [7]), 97% (active); in assay [6] (setting [8]), 97% (active); in assay [6] (at 50.0 µM) it was 90.8% (active).
In the case of `CN(C)N(P(N)(Cl)(c1ccccc1)c1ccccc1)P(N)(Cl)(c1ccccc1)c1ccccc1`, the growth inhibition was 13% in assay [1] (setting [7]); 90% (active) in assay [1] (setting [8]); 63.2% in assay [1] (at 50.0 µM); 22% in assay [2] (setting [7]); 97% (active) in assay [2] (setting [8]); 54.5% in assay [2] (at 50.0 µM). The growth inhibition was -221% in assay [3] (setting [7]); 96% (active) in assay [3] (setting [8]); 44.9% in assay [3] (at 50.0 µM); 0% in assay [4] (setting [7]); 88% (active) in assay [4] (setting [8]); 58.5% in assay [4] (at 50.0 µM). Besides, the growth inhibition is 4% in assay [5] (setting [7]); 88% (active) in assay [5] (setting [8]); 49.5% in assay [5] (at 50.0 µM); 25% in assay [6] (setting [7]); 96% (active) in assay [6] (setting [8]); 50.6% in assay [6] (at 50.0 µM).
